# Columns and labels:
# Test in all cases: DAPPL (digital affinity profiling via proximity ligation, sequencing); 10 mM Tris-HCl pH 7.5, 50 mM NaCl, 1 mM DTT, 4% glycerol, room temperature, 30 min; GST-TFs on glutathione beads, 16-mer random dsDNA library, 0.1% formaldehyde crosslink after washing; high values mean tight binding
# FEV = biological target: T1, FEV (Homo sapiens, UniProt Q99581 1-238); settings: protein: recombinant; tags: N-terminal GST; dsDNA, one strand shown
# T1 sequence: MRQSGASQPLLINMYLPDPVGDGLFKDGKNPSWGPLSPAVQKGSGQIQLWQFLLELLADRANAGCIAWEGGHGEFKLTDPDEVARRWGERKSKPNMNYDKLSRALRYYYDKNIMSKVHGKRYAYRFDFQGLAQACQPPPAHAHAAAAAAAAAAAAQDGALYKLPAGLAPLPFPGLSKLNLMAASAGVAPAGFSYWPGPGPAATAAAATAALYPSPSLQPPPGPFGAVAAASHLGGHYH
# Outline: (§1)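 Human transcription factors carrying a GST fusion were produced in yeast, bound to glutathione beads, tagged with DNA barcodes and pooled together with a tag-only sample. Each pool was held with 200 nmole of a random double-stranded 16-mer DNA library in Tris/NaCl/DTT/glycerol buffer for 30 min at room temperature, then washed, crosslinked in 0.1% formaldehyde, proximity-ligated with BsaI/T4 ligase (1 h, 37 °C), PCR-amplified and sequenced on an Illumina NextSeq500. Binding signal is the read frequency of each hexamer for a given factor divided by its frequency in the tag-only sample.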
# ETV5 = ETV5 (Homo sapiens, UniProt P41161 1-510); settings: protein: recombinant; tags: N-terminal GST; dsDNA, one strand shown
# Chain of ETV5 (P41161 whole entry): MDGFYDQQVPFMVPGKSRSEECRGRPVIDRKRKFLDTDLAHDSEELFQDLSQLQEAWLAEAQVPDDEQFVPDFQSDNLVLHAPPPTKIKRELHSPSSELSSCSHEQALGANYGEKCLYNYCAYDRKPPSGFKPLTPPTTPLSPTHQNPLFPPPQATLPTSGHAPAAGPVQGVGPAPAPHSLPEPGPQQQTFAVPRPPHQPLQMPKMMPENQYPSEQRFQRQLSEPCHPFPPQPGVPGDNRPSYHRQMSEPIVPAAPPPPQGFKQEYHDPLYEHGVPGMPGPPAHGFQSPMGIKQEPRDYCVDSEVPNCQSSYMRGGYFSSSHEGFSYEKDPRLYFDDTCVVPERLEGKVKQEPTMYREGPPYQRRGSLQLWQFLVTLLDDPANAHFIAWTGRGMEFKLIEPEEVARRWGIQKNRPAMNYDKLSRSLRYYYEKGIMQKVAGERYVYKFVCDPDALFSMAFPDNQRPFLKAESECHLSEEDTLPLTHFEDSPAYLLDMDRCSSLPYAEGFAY
# Outline: as §1
# HSF1 = HSF1 (Homo sapiens, UniProt Q00613 1-529); settings: protein: recombinant; tags: N-terminal GST; chain copies: 3; dsDNA, one strand shown
# Chain of HSF1 (Q00613 whole entry): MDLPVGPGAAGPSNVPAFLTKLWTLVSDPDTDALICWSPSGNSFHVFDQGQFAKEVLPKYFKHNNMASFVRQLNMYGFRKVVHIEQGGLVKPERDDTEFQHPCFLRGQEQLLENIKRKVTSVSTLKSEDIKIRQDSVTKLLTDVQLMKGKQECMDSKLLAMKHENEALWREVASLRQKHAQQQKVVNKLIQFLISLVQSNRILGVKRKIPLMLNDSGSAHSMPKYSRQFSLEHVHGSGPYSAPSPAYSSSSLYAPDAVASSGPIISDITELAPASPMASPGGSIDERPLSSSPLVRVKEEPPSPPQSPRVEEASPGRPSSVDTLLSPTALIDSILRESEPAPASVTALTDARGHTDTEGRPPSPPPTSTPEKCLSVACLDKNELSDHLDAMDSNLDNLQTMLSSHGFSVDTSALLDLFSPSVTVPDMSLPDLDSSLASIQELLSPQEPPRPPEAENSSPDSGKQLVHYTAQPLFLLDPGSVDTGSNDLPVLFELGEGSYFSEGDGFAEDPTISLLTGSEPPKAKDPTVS
# Outline: as §1
# SPIC = biological target: T2, SPIC (Homo sapiens, UniProt Q8N5J4 1-248); settings: protein: recombinant; tags: N-terminal GST; dsDNA, one strand shown
# T2 sequence: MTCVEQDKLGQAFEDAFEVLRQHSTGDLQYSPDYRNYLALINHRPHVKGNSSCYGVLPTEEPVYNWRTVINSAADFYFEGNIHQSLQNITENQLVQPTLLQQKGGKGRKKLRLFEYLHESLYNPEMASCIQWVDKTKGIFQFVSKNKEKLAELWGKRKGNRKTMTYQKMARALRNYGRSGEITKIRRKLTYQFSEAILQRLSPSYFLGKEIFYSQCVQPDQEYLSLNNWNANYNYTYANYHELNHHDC
# Outline: as §1
# ELF4 = ELF4 (Homo sapiens, UniProt Q99607 1-663); settings: protein: recombinant; tags: N-terminal GST; dsDNA, one strand shown
# Chain of ELF4 (Q99607 whole entry): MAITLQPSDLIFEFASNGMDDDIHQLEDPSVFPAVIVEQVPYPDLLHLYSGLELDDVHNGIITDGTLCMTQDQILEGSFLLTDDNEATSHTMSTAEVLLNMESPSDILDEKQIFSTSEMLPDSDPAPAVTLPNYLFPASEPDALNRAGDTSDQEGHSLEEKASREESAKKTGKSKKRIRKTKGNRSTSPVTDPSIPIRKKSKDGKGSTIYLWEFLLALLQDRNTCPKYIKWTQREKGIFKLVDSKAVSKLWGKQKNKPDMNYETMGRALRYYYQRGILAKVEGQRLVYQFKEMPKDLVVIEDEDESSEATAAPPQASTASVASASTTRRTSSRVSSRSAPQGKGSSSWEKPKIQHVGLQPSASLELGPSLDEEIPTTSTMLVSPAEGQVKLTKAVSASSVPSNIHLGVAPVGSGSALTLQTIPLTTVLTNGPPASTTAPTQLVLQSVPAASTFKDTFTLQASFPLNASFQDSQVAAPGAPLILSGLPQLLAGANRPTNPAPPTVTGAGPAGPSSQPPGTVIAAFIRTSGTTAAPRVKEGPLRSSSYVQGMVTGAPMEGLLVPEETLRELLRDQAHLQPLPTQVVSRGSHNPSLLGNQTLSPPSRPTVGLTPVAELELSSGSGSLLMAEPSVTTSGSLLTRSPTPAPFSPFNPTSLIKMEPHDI
# Outline: as §1
# ELK4 = biological target: T3, ELK4 (Homo sapiens, UniProt P28324-2 1-405); settings: protein: recombinant; tags: N-terminal GST; dsDNA, one strand shown
# T3 sequence: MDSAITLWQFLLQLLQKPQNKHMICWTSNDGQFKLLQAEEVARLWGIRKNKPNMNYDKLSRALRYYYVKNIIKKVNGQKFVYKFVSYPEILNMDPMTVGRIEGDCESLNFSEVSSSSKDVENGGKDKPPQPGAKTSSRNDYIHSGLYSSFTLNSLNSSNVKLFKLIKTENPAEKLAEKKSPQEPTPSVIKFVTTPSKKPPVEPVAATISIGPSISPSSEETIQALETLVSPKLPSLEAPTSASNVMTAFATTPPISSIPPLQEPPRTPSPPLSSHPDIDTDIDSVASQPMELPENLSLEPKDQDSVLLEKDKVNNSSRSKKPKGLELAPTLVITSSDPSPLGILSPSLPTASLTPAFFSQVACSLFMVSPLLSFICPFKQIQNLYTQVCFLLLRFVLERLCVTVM
# Outline: as §1
# ETV2 = biological target: T4, ETV2 (Homo sapiens, UniProt O00321 1-342); settings: protein: recombinant; tags: N-terminal GST; dsDNA, one strand shown
# T4 sequence: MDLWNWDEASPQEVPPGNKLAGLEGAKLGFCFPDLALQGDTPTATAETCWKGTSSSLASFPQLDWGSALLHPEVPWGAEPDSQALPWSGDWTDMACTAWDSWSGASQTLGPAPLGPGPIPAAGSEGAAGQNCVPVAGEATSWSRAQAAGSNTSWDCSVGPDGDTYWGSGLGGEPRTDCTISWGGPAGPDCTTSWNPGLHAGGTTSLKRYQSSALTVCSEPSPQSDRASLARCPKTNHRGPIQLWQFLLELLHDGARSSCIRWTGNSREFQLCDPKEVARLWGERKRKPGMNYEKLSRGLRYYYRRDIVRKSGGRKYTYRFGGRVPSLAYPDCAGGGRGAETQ
# Outline: as §1
# ELF3 = biological target: T5, ELF3 (Homo sapiens, UniProt P78545 1-371); settings: protein: recombinant; tags: N-terminal GST; dsDNA, one strand shown
# T5 sequence: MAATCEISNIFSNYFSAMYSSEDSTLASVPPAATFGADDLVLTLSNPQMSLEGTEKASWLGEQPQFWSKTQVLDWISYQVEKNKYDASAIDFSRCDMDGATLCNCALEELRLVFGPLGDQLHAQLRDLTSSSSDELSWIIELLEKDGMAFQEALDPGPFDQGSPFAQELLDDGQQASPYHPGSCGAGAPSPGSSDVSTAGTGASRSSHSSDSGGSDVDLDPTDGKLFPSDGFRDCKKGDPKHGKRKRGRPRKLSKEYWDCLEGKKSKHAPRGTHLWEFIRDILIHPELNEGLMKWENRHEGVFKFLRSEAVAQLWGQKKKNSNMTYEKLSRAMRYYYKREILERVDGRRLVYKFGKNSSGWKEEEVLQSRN
# Outline: as §1
# CRX = CRX (Homo sapiens, UniProt O43186 1-299); settings: protein: recombinant; tags: N-terminal GST; dsDNA, one strand shown
# Chain of CRX (O43186 whole entry): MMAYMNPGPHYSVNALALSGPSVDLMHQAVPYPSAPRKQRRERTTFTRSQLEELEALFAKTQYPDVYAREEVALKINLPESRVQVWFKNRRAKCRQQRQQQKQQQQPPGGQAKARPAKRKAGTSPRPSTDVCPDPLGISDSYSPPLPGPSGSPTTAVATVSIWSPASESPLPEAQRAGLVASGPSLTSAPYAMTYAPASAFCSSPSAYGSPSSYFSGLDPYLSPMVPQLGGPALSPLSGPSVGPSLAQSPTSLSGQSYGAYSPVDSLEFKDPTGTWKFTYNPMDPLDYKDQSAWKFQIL
# Outline: as §1
# ETV1 = ETV1 (Homo sapiens, UniProt P50549 1-477); settings: protein: recombinant; tags: N-terminal GST; dsDNA, one strand shown
# Chain of ETV1 (P50549 whole entry): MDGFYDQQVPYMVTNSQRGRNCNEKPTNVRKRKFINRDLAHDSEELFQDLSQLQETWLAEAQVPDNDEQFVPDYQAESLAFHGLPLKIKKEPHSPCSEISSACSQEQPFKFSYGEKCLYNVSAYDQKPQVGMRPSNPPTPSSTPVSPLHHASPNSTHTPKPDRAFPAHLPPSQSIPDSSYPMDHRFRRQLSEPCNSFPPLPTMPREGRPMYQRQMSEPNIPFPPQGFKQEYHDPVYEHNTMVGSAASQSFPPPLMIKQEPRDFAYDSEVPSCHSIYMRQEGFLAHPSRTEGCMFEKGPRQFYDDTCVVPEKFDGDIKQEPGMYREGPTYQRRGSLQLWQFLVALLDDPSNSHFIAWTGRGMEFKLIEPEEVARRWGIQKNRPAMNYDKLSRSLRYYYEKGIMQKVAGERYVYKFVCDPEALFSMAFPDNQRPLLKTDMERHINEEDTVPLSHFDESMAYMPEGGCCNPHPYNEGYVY
# Outline: as §1
# ERF = biological target: T6, ERF (Homo sapiens, UniProt P50548 1-548); settings: protein: recombinant; tags: N-terminal GST; dsDNA, one strand shown
# T6 sequence: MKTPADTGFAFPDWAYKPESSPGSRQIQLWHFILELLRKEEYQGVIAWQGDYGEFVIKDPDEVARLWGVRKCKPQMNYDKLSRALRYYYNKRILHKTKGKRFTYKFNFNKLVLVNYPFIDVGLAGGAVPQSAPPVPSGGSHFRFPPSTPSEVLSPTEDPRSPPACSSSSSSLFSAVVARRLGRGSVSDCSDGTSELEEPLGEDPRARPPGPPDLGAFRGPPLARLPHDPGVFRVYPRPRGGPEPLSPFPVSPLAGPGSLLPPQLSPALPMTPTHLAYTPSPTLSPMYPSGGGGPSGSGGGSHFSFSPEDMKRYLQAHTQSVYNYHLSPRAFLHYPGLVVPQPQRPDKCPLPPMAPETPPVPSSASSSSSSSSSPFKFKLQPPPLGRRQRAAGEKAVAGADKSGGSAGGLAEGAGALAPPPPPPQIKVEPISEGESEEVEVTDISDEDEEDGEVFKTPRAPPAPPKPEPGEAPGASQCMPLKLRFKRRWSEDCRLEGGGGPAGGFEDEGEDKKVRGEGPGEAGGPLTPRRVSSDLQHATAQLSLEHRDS
# Outline: as §1
# ETV3L = biological target: T7, ETV3L (Homo sapiens, UniProt Q6ZN32 1-361); settings: protein: recombinant; tags: N-terminal GST; dsDNA, one strand shown
# T7 sequence: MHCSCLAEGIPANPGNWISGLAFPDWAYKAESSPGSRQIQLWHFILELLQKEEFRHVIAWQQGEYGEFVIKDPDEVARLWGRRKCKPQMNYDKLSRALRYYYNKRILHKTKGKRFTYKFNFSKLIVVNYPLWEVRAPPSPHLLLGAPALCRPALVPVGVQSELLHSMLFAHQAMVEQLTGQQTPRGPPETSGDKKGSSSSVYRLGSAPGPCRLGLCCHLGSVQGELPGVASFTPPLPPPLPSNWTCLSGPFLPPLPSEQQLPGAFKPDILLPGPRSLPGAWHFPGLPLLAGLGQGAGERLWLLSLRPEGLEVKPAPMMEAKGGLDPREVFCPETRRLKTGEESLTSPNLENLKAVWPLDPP
# Outline: as §1
# ETS2 = biological target: T8, ETS2 (Homo sapiens, UniProt P15036 1-469); settings: protein: recombinant; tags: N-terminal GST; dsDNA, one strand shown
# T8 sequence: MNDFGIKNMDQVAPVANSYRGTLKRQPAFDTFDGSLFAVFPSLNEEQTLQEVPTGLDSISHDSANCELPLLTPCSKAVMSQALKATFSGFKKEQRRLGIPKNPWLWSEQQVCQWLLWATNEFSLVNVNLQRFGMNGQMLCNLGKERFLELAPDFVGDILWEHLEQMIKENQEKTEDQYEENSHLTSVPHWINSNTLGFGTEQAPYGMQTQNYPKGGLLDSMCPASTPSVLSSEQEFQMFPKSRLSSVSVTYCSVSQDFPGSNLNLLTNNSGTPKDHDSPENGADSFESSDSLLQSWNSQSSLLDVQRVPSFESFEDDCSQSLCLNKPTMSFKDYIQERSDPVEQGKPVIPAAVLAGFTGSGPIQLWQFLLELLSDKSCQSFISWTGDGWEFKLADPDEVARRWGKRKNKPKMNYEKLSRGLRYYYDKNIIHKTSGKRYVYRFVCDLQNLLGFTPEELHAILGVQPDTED
# Outline: as §1
# SPDEF = biological target: T9, SPDEF (Homo sapiens, UniProt O95238 1-335); settings: protein: recombinant; tags: N-terminal GST; dsDNA, one strand shown
# T9 sequence: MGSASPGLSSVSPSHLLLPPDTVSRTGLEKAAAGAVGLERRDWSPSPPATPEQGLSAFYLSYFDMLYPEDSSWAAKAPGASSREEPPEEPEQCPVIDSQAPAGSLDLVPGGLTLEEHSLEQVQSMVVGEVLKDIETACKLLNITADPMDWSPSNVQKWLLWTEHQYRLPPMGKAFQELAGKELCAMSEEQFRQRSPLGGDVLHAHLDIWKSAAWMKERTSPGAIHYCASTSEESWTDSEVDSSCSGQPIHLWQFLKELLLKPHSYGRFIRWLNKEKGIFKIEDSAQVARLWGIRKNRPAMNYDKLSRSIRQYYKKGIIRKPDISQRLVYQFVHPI
# Outline: as §1
# ETV7 = biological target: T10, ETV7 (Homo sapiens, UniProt Q9Y603 1-341); settings: protein: recombinant; tags: N-terminal GST; dsDNA, one strand shown
# T10 sequence: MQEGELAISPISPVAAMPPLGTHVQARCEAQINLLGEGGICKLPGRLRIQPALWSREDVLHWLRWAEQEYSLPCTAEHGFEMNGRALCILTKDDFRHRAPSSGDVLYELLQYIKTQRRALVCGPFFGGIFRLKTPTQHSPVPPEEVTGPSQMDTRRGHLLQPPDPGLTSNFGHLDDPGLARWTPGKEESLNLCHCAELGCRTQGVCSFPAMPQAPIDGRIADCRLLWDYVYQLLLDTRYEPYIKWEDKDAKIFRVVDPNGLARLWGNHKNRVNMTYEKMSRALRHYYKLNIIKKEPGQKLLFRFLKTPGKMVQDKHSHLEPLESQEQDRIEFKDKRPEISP
# Outline: as §1
# ELF5 = biological target: T11, ELF5 (Homo sapiens, UniProt Q9UKW6-2 1-255); settings: protein: recombinant; tags: N-terminal GST; dsDNA, one strand shown
# T11 sequence: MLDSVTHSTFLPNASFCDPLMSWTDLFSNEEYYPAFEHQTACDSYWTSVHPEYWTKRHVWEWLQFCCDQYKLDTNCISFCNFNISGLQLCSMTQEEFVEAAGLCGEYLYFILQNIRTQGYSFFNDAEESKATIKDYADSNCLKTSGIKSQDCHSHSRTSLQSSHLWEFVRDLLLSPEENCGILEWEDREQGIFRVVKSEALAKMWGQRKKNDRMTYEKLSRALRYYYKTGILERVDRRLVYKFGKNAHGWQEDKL
# Outline: as §1
# ETV3 = biological target: T12, ETV3 (Homo sapiens, UniProt P41162-2 1-143); settings: protein: recombinant; tags: N-terminal GST; dsDNA, one strand shown
# T12 sequence: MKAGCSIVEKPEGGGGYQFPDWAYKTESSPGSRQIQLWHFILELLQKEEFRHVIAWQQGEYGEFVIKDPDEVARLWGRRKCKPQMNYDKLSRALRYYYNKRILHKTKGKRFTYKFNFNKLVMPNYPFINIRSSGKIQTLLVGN
# Outline: as §1
# ETV6 = ETV6 (Homo sapiens, UniProt P41212 1-452); settings: protein: recombinant; tags: N-terminal GST; dsDNA, one strand shown
# Chain of ETV6 (P41212 whole entry): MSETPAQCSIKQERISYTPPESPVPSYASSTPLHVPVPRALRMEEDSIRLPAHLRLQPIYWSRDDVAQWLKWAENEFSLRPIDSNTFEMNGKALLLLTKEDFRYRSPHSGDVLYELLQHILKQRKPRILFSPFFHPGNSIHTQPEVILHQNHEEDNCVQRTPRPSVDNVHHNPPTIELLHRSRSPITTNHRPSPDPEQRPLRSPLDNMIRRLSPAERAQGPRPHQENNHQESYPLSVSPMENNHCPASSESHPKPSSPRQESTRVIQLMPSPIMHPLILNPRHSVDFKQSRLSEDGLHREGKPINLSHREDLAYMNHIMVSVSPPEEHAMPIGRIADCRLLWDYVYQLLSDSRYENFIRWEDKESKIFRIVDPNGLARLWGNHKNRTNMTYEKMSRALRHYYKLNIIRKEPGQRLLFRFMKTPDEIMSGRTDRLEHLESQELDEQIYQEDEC
# Outline: as §1
sequence,measurement,setting,value
TACCCT,binding signal,FEV,"1.29 fold enrichment (6-mer frequency, TF over GST control)"
same,binding signal,ETV5,"1.28 fold enrichment (6-mer frequency, TF over GST control)"
same,binding signal,HSF1,"1.28 fold enrichment (6-mer frequency, TF over GST control)"
same,binding signal,SPIC,"1.38 fold enrichment (6-mer frequency, TF over GST control)"
same,binding signal,ELF4,"1.44 fold enrichment (6-mer frequency, TF over GST control)"
same,binding signal,ELK4,"1.47 fold enrichment (6-mer frequency, TF over GST control)"
same,binding signal,ETV2,"1.35 fold enrichment (6-mer frequency, TF over GST control)"
same,binding signal,ELF3,"1.2 fold enrichment (6-mer frequency, TF over GST control)"
same,binding signal,CRX,"1.45 fold enrichment (6-mer frequency, TF over GST control)"
same,binding signal,ETV1,"1.35 fold enrichment (6-mer frequency, TF over GST control)"
same,binding signal,ERF,"1.28 fold enrichment (6-mer frequency, TF over GST control)"
same,binding signal,ETV3L,"1.18 fold enrichment (6-mer frequency, TF over GST control)"
same,binding signal,ETS2,"1.29 fold enrichment (6-mer frequency, TF over GST control)"
same,binding signal,SPDEF,"1.29 fold enrichment (6-mer frequency, TF over GST control)"
same,binding signal,ETV7,"1.27 fold enrichment (6-mer frequency, TF over GST control)"
same,binding signal,ELF5,"1.26 fold enrichment (6-mer frequency, TF over GST control)"
same,binding signal,ETV3,"1.25 fold enrichment (6-mer frequency, TF over GST control)"
same,binding signal,ETV6,"1.16 fold enrichment (6-mer frequency, TF over GST control)"

# From PMC7862700, “An all-to-all approach to the identification of sequence-specific readers for epigenetic DNA modifications on cytosine”
